Laboratory results: PubChem BioAssay

These compounds were tested against Left-right determination factor 2 (Homo sapiens) (UniProt O00292) (assay: small molecules binding LEFTY2 protein – biochemical, small-molecule microarray, 635 nm fluorescence scan, primary screen (AID 1110)). Conditions: higher = more signal.
Chain of Left-right determination factor 2 (Homo sapiens) (O00292 whole entry, looked up): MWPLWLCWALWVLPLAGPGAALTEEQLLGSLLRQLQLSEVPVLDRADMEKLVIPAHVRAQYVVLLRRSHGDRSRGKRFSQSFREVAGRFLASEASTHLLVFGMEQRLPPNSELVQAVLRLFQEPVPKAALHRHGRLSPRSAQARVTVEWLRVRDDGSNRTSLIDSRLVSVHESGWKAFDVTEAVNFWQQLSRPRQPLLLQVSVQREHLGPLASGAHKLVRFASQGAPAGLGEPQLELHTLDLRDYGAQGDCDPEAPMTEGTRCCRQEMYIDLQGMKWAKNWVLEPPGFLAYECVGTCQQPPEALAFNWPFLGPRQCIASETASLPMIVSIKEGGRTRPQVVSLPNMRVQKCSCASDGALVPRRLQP
Compound `C=CCN1C(=O)[C@@]2(O[C@@H](CCO)[C@H]([Si](C)(C)c3ccc(OC)cc3)[C@H]2C)c2cc(NC(C)=O)ccc21` has a composite z-score of 1.45.
For `O=C1O[C@@H](c2ccccc2)[C@@H](c2ccccc2)N2[C@@H](c3ccc(O)cc3)[C@]3(C(=O)Nc4ccc(C#CCCO)cc43)[C@@H](C(=O)N3CCCCCCC3)[C@H]12`, the composite z-score was 0.51.
`NC(=O)[C@]1(Cc2ccccc2)N=C(c2ccc(OCCCO)cc2)O[C@@H]1c1ccccc1` was tested, and the composite z-score was -1.02.
For `O=C1O[C@H](c2ccccc2)[C@H](c2ccccc2)N2[C@H]1[C@@H](C(=O)NC[C@H](O)c1ccccc1)[C@]1(C(=O)Nc3ccc(C#CC4=CCCCC4)cc31)[C@H]2c1ccc(O)cc1`, the composite z-score was 0.538.
`C=C[C@H](C)[C@H](O)c1ccc(OCCO)cc1` gave a composite z-score of -1.42.
Work on `O=S(=O)(NCCCO)c1ccc(Br)cc1` yielded a composite z-score of 0.548.
`O=C1c2ccccc2[C@](Cc2ccccc2I)(C(=O)O)[C@H](c2ccc(CO)cc2)N1Cc1ccccc1C(F)(F)F` was tested, and the composite z-score was -0.422.
Work on `CCOC(=O)C1=C[C@@H](C(C)(C)C)N(S(=O)(=O)c2ccc(C)cc2)[C@H]1c1ccc(Cl)c(Cl)c1` yielded a composite z-score of 0.595.
With `COCC1=C([C@H](O)CCc2ccccc2)[C@H](CO)[C@@H]2C(=O)N(Cc3ccccc3)C(=O)[C@@H]2C1` the composite z-score was 0.435.
`C[N+](C)(C)CCCC[C@@H]1NC(=O)[C@H]2C[C@@H](C(=O)O)[C@@H](c3cccc(OCCO)c3)N2C1=O` was tested, and the composite z-score was 0.968.
Compound `COc1ccc([Si](C)(C)[C@H]2[C@H](CC(=O)N3CCC[C@H]3CO)O[C@@]3(C(=O)N(Cc4cccc(N5CCC5=O)c4)c4ccccc43)[C@@H]2C)cc1` has a composite z-score of 0.992.
